Measured values: the supplement of paper PMC10849652
The full data set covers some 7,900 targets. This sample favours those with a hit. About 0.6% of all pairs of compound and target were hits.

The targets below were run with C1CN(CCC1(CC2=CC=C(C=C2)Cl)N)C3=NC=NC4=C3C=CN4 (assay: log2 fold change, soluble protein after heating vs DMSO (PISA); higher = thermal stabilisation; K562 cells, 10 uM, 30 min; active = over 0.2 and 3.5 SD of the protein, either way, in both replicates (recomputed)).
Method in brief: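 K562 cells at 2×10^6 cells/mL were exposed to 10 μM compound for 30 min, then aliquots were heated for 3 min across 48°C-58°C, pooled, and extracted in PBS containing 0.5% NP-40 at 4°C. The supernatant after 21,000xg for 90 min was taken as soluble protein and measured by TMTpro 16plex LC-MS/MS with channel sums equalised. Thermal stability is reported relative to control samples, with values from duplicates. Fold changes are given on a log2 scale.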

UniProt Q969T4, sequence (Q969T4 whole entry, looked up): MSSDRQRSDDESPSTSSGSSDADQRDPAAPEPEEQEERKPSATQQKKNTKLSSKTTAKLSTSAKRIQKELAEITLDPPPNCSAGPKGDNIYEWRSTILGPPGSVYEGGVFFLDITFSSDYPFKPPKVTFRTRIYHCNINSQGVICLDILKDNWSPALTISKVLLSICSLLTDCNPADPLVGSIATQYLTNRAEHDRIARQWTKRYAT
UniProt P51809, sequence (P51809 whole entry, looked up): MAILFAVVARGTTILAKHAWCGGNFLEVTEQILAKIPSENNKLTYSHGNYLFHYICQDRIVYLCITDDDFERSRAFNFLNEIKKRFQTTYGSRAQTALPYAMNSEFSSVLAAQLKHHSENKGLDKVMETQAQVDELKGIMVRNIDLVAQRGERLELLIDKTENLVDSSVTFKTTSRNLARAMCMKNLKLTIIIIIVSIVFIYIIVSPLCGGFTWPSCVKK
UniProt Q5BJH2, sequence (Q5BJH2 whole entry, looked up): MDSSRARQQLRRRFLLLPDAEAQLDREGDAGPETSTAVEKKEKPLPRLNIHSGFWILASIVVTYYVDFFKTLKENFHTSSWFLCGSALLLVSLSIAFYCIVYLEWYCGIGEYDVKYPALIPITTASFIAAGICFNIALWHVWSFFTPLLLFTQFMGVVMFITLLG
UniProt Q8N4H5, sequence (Q8N4H5 whole entry, looked up): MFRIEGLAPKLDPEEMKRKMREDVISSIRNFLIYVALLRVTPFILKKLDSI
UniProt O95155, sequence (O95155 whole entry, looked up): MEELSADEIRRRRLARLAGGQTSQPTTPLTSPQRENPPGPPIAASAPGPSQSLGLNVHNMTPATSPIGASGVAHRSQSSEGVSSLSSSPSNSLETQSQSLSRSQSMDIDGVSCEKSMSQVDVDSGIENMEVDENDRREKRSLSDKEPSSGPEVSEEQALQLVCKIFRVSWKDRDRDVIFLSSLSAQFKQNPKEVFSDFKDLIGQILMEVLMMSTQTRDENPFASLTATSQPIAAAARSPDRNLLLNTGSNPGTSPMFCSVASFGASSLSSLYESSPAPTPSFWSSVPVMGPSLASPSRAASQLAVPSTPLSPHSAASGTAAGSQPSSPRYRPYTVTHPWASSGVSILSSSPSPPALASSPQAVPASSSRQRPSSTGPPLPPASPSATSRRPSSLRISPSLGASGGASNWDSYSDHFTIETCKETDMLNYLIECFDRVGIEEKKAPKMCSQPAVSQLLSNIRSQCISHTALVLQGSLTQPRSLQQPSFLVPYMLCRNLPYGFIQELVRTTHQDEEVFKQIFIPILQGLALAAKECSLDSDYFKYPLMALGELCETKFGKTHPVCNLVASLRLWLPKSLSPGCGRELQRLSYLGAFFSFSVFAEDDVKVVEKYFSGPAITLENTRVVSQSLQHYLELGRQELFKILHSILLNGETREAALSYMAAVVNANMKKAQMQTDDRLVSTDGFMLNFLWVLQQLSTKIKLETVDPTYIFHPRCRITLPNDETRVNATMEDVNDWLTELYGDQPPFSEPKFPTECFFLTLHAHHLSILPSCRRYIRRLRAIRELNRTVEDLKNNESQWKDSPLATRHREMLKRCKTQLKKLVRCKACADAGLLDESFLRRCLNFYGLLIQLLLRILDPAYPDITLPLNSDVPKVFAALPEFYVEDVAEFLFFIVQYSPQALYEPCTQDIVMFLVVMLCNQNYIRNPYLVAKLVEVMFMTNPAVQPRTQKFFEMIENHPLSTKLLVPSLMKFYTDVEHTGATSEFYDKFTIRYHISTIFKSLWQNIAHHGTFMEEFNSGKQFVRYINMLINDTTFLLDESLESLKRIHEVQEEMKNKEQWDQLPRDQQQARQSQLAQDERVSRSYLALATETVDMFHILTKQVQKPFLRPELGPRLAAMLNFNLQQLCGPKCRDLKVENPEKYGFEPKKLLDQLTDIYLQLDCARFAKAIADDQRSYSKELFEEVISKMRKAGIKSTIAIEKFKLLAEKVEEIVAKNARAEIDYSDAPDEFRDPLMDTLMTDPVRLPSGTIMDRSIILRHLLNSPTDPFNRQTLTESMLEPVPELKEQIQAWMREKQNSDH
UniProt Q53S58, sequence (Q53S58 whole entry, looked up): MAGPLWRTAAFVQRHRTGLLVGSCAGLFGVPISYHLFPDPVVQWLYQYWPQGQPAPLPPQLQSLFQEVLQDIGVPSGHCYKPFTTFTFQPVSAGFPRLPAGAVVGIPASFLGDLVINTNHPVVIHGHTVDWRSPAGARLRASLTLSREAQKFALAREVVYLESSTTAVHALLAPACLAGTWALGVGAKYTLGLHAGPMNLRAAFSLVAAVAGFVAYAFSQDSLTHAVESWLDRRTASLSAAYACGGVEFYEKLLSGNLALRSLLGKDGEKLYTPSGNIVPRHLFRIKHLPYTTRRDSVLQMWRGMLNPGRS
UniProt Q92890, sequence (Q92890 whole entry, looked up): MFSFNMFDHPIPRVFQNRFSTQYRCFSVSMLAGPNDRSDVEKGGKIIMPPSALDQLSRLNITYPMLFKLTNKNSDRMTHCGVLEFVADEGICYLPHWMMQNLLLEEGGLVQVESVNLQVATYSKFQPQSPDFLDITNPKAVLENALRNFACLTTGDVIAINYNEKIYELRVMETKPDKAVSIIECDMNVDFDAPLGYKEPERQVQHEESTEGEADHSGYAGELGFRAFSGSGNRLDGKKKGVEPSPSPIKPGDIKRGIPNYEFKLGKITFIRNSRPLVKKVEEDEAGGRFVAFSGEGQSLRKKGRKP
UniProt P43897, sequence (P43897 whole entry, looked up): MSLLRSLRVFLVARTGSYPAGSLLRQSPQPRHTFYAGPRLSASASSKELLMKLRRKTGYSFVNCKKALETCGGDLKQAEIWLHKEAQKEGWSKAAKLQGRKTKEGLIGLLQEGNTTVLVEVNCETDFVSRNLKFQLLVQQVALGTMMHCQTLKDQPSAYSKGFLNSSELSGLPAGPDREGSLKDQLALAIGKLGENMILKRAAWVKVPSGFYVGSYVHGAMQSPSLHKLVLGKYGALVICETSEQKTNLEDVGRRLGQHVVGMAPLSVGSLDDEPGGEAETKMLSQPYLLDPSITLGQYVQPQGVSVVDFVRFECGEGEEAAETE
UniProt O60701, sequence (O60701 whole entry, looked up): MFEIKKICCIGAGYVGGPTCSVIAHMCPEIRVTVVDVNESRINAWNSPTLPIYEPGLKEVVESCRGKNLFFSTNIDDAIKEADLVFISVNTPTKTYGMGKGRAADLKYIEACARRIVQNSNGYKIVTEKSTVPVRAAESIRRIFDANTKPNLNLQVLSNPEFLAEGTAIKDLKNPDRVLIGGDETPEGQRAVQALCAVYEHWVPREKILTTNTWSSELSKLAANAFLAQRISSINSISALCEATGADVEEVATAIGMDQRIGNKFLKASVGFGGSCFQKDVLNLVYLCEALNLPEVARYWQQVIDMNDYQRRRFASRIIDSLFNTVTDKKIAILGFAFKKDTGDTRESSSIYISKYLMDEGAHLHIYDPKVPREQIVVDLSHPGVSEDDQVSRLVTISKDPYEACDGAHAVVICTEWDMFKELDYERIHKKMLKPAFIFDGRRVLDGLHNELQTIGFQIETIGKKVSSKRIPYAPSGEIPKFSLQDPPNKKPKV
UniProt O43396, sequence (O43396 whole entry, looked up): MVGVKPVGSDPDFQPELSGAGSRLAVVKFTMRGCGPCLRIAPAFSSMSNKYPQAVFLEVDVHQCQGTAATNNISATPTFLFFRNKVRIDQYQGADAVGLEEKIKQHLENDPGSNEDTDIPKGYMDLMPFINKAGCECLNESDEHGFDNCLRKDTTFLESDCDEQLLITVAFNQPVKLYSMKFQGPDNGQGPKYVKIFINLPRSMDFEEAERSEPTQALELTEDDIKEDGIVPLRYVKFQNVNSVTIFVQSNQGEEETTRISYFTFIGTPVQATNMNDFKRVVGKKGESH
UniProt Q99757, sequence (Q99757 whole entry, looked up): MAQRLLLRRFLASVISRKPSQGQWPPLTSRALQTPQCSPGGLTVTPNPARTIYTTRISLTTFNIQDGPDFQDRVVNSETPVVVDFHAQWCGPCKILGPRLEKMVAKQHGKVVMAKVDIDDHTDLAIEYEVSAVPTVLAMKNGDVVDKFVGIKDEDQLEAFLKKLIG
UniProt O00220, sequence (O00220 whole entry, looked up): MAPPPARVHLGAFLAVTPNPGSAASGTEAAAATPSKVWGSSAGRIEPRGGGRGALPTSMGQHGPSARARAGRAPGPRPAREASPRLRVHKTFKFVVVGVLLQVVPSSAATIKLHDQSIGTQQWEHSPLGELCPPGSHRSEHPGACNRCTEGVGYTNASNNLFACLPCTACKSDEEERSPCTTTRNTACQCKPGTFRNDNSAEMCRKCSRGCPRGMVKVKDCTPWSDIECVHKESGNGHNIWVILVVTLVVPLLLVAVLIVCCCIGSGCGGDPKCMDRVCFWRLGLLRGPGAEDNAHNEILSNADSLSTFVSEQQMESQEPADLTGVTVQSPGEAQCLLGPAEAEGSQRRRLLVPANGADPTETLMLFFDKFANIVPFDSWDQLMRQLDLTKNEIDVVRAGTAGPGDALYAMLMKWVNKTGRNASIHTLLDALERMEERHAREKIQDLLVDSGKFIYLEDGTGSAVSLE
UniProt Q9NQZ2, sequence (Q9NQZ2 whole entry, looked up): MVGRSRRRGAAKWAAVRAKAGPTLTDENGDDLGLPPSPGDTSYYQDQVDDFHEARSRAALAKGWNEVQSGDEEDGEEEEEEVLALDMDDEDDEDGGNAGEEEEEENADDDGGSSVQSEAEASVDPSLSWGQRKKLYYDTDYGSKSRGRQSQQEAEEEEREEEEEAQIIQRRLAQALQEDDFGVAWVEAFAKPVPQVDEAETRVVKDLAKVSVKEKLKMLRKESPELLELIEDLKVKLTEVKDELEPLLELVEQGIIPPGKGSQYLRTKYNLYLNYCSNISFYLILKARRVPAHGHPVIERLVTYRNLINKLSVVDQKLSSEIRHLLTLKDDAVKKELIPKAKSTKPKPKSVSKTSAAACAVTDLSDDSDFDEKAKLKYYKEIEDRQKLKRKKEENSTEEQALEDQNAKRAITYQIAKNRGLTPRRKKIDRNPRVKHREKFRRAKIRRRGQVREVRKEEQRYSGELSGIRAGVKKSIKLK

log2 fold change, inactive:
TRAPPC8 (UniProt Q9Y2L5) -0.036
TOMM5 isoform 2 (UniProt Q8N4H5) -0.047
TSFM (UniProt P43897) 0.095
XPO6 (UniProt Q96QU8) 0.02
VPS35L (UniProt Q7Z3J2) 0.071
UBE4B isoform 4 (UniProt O95155) -0.025
TOP2A isoform 4 (UniProt P11388) -0.219
TMEM128 (UniProt Q5BJH2) 0.084
WASH2P (UniProt Q6VEQ5) 0.013
UTP3 (UniProt Q9NQZ2) -0.203
UGDH (UniProt O60701) 0.009
WDR43 (UniProt Q15061) 0.042
TNFRSF10A (UniProt O00220) -0.049
XPOT (UniProt O43592) -0.088
VPS33A (UniProt Q96AX1) -0.083
VPS13B (UniProt Q7Z7G8) 0.058
TMEM63B (UniProt Q5T3F8) 0.065
U2AF2 (UniProt P26368) -0.074
TMEM120A (UniProt Q9BXJ8) 0.1
TXN2 (UniProt Q99757) 0.005
TOM1 isoform 2 (UniProt O60784) 0.014
VPS33B (UniProt Q9H267) -0.102
TOM1L1 (UniProt O75674) 0.076
USP48 isoform 8 (UniProt Q86UV5) -0.029
TTC4 (UniProt O95801) -0.018
UCHL5 isoform 3 (UniProt Q9Y5K5) -0.103
TXNL1 (UniProt O43396) -0.077
TMEM177 (UniProt Q53S58) 0.132
USP25 isoform 3 (UniProt Q9UHP3) 0.043
UBE2E3 (UniProt Q969T4) -0.019
TMEM263 (UniProt Q8WUH6) 0.022
UFD1 isoform 1 (UniProt Q92890) 0.024
VAMP7 (UniProt P51809) 0.03
VPS8 (UniProt Q8N3P4) 0.027
